Measurements: PubChem BioAssay (NCATS)
Inconclusive results are not listed. The source made the active and inactive calls. Calls follow the shape of the dose curve; as a rule, active = well fitted inhibition curve with a large enough effect; inconclusive = small, poorly fitted or top-dose-only effect, or effect the other way; inactive = flat fitted curve, though single readings scatter.

target: ATPase family AAA domain-containing protein 5 (Homo sapiens) (UniProt Q96QE3); test: Validation screen for small molecules that inhibit ELG1-dependent DNA repair in human embryonic kidney (HEK293T) cells expressing luciferase-tagged ELG1 (AID 493107); conditions: HEK293T ELG1-luciferase level, luminescence, 5-fluorouridine co-treatment, 16 h; series mostly up to 46.1 µM;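 also: inhibitors lower the ELG1-luciferase luminescence signal; nearly all actives have a fitted effect of over 70% in size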
Sequence (Q96QE3 whole entry, looked up, the tested form may be a part): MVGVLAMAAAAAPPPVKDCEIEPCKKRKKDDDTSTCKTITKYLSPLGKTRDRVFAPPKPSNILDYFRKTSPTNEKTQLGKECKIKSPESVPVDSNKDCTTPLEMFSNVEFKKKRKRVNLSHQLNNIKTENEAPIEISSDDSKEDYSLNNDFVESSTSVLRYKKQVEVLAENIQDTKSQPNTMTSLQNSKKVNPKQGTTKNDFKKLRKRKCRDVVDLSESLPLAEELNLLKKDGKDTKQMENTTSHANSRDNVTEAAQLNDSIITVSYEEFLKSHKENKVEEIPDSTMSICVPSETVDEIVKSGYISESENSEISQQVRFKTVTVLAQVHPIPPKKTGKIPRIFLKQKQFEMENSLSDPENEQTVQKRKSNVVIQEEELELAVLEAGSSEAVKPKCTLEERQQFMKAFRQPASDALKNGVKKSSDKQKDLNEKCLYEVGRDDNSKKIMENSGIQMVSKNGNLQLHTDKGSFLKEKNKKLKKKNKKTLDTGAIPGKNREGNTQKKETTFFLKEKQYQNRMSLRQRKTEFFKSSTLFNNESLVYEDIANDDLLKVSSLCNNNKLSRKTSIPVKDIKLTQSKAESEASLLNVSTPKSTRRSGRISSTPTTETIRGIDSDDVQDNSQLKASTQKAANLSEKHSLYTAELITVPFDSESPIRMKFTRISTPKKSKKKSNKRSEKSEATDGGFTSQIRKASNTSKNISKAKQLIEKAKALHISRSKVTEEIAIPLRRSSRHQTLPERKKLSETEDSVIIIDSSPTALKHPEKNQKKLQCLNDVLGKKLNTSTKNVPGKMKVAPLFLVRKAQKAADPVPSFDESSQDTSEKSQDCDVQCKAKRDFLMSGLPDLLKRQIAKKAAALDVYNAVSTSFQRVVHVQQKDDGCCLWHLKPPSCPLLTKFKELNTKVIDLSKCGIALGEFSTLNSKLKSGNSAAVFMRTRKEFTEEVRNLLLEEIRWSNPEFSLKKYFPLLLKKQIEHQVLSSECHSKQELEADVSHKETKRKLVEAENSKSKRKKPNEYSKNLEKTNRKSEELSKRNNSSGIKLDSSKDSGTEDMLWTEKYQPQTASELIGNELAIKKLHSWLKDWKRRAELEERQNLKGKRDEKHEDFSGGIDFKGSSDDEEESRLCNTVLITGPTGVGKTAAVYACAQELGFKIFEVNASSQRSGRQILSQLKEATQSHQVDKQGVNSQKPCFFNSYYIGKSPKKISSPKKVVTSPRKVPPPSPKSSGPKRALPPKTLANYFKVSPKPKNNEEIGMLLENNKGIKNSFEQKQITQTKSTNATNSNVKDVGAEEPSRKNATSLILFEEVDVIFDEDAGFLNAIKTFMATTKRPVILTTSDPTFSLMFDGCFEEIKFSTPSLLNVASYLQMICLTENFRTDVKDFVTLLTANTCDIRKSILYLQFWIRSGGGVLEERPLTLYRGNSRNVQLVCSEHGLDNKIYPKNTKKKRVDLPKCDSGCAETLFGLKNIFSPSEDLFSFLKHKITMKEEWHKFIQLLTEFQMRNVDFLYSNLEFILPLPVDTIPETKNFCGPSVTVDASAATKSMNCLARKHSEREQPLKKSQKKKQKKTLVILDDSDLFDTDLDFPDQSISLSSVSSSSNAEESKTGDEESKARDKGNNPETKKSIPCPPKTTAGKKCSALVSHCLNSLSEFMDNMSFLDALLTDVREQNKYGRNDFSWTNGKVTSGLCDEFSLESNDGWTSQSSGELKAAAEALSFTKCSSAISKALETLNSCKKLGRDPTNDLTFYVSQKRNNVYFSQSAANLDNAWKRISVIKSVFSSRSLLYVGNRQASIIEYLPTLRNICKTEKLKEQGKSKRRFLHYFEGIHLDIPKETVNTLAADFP
Text: NIH Molecular Libraries Probe Production Network [MLPCN]
NIH Chemical Genomics Center [NCGC]
Assay Provider: Kyungjae Myung, NHGRI, NIH
Keywords: MLPCN, qHTS, NCGC, genotoxicity, cancer
Cancer cells divide rapidly compared to normal cells in the body. During cell division, cancer cells need to duplicate their genome by DNA replication. The failure of genome duplication leads to cancer cells' death. Therefore, inhibitors of DNA replication could specifically kill cancer cells. Based on this concept, many chemotherapeutic agents were developed and have been used to treat cancer patients. However, there are a limited number of agents available in the clinical setting, and some of those that do exist have low efficacy and severe side effects. Therefore, if we can find the compounds that effectively block DNA replication either by directly damaging DNA or by inhibiting other cellular mechanisms, the options for cancer treatment will be broadened. With this in mind, we developed a quantitative high-throughput ELG1-luciferase reporter gene assay. Small molecules that specifically block ELG1 function in response to DNA damage can be identified by monitoring the suppression of luciferase activity. Since ELG1 defines a pathway for repairing DNA damage, agents blocking ELG1 function can be used to sensitize cancer cells to chemotherapeutic agents whose mechanism of action involves the induction of DNA damage.
For genotoxicity screening, 2,000 cells in 4 uL/well were dispensed into white, solid-bottom 1536-well plates using a solenoid-based dispenser. Following transfer of 1 uL 5-Fluorouridine and 23 nL compound or DMSO vehicle by a pin tool, the plates were incubated 16 hr at 37 °C and 5% CO2. 5 ul ONE-Glo (Promega) was then added to each plate and following a 30 min incubation at room temperature, luciferase activity was quantified on a ViewLux CCD-based plate reader.

SMILES	outcome
NC(=NCc1ccccc1)NC(=O)c1nc(Cl)c(N)nc1N	inactive
OC(CN1CCN(c2cccc(Cl)c2)CC1)C(c1ccccc1)c1ccccc1 (stereo unspecified)	inactive
Nc1ccn([C@@H]2O[C@H](CO)[C@@H](O)C2O)c(=O)n1 (stereo partly specified)	inactive
O=c1c(O)c(-c2ccc(O)cc2O)oc2cc(O)cc(O)c12	inactive
COc1cc2nc(N3CCN(C(=O)C4CCCO4)CC3)nc(N)c2cc1OC (stereo unspecified)	inactive
CCOC(=O)C(C)Oc1cccc2c(=O)n(CC(=O)Nc3ccc4c(c3)OCCO4)ccc12 (stereo unspecified)	inactive
O=c1c(O)c(-c2cc(O)c(O)c(O)c2)oc2cc(O)cc(O)c12	inactive
CN(C)CCCC1(c2ccc(F)cc2)OCc2cc(C#N)ccc21 (stereo unspecified)	inactive
CNC[C@H](O)c1ccc(O)c(O)c1	inactive
Oc1ccc2ccccc2c1SSc1c(O)ccc2ccccc12	inactive
CC1(C)NC(=O)N(c2ccc([N+](=O)[O-])c(C(F)(F)F)c2)C1=O	inactive
Nc1nc(N)c(N=O)c(OCC2CCCCC2)n1	inactive
COc1ccc2cc([C@H](C)C(=O)O)ccc2c1	inactive
COc1ccccc1N1CCN(CCN(C(=O)C2CCCCC2)c2ccccn2)CC1	inactive
Nc1nc(OCc2ccccc2)c2[nH]cnc2n1	inactive
Cc1cc(O)c2c(c1)C(=O)c1cc(O)cc(O)c1C2=O	inactive
CC(C)c1ccc2c(c1)c(SC(C)(C)C)c(CC(C)(C)C(=O)O)n2Cc1ccc(Cl)cc1	inactive
O=C1c2c(O)cc(O)cc2OC(c2ccc(O)c(O)c2)C1O (stereo unspecified)	inactive
O=C1c2ccccc2-c2n[nH]c3cccc1c23	inactive
O=C(O)c1cccnc1Nc1cccc(C(F)(F)F)c1	inactive
O=C(c1ccccc1)c1ccc2n1CCC2C(=O)O (stereo unspecified)	inactive
